GRK2 aptamer HTS: human GRK2 inhibition via aptamer displacement; actives 0.59% (n = 330,000); bead flow cytometry, FAM-aptamer displacement from GRK2; inhibition of aptamer binding, % at 10 µM;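 active = inhibition of aptamer binding above 40%, roughly 3 SD of noise, on plates passing a quality check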;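 also: median bead fluorescence of bound FAM aptamer so fluorescent compounds give negative values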
Target sequence (P25098 whole entry, looked up): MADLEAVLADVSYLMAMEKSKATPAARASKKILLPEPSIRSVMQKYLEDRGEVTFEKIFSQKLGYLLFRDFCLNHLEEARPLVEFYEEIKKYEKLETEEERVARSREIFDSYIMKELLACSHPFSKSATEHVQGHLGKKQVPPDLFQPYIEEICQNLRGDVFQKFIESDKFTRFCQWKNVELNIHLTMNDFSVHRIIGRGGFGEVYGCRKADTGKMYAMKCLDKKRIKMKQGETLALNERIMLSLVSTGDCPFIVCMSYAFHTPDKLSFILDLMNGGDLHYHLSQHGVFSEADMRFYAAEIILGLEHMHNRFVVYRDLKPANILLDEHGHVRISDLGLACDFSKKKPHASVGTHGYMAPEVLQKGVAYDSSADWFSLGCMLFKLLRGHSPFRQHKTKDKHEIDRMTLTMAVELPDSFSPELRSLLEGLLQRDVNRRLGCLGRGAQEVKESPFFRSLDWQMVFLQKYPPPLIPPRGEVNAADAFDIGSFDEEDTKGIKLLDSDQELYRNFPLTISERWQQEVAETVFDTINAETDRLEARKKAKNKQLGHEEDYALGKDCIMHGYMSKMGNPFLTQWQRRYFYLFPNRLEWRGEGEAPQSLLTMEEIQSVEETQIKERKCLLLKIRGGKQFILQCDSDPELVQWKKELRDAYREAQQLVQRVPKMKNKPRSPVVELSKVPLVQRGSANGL
HDAC3 inh: inhibitors of human histone deacetylase 3; actives 0.15% (n = 320,000); inhibition, % at 8.3 µM; O15379; recombinant HDAC3, fluorogenic peptide/trypsin coupled, fluorescence; in the data active = inhibition above about 26%, passing the limit was not always enough; inconclusive = no clear call, values can overlap the other calls
Rtt109 Vps75: inhibitors of Candida albicans Rtt109/Vps75 histone acetyltransferase; Q5AAJ8; purified Rtt109/Vps75, ThioGlo CoA-SH fluorescence, 4 h; inhibition, % at 34.9 µM; actives 0.16% (n = 330,000); AID 540336;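 active = inhibition of at least 50% in every replicate; inconclusive = best replicate reaches 50% inhibition but some replicates fall short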
Efflux pump inh: blocks antifungal efflux pumps in multiplex yeast assay; S. cerevisiae Candida pump triplex, Nile Red efflux; inhibition, % at 10 µM; actives 0.44% (n = 330,000); AID 485275;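 active = plate passing quality check with inhibition over a set limit, or well fluorescence over plate mean plus 4 SD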;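 also: Nile Red retained in pooled yeast measured as flow cytometry median fluorescence; 0% = buffer negative control and 100% = Enniatin B positive control; higher means more Nile Red kept so more efflux inhibition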
ALR H2O2 inh: blocks human ALR sulfhydryl oxidase activity; AID 485317; inhibition, % (concentration not given with the values); actives 3.8% (n = 290,000); purified ALR, DTT oxidation, H2O2 HRP-luminol luminescence;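 active = mean replicate inhibition above about 79%, with every replicate also reaching it, limit read from the data; inconclusive = only one of the two criteria met; inactive = mean below limit and not every replicate reaching it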
Rce1 inh: yeast Ras-converting enzyme inhibition; Q03530; yeast membranes, quenched prenylated peptide cleavage fluorescence; calls only; actives 0.27% (n = 290,000); AID 2563;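 active = fall in fluorescence gain of 50% or more versus controls, with final raw signal at or below 3038400; inconclusive = same 50% fall but final raw signal above 3038400; inactive = fall in fluorescence gain under 50%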;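 also: plate controls were neutral control wells for no effect and wells lacking membranes for full effect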
* marks the source's active call; other numbers are inactive results; i = inactive; ? = inconclusive; . = no result given; + = active, no number. This is a sample that favours compounds with a hit; in the whole collection about 4.5% have one here.

SMILES	GRK2 aptamer HTS	HDAC3 inh	Rtt109 Vps75	Efflux pump inh	ALR H2O2 inh	Rce1 inh
CC(C)/C(=N\NS(=O)(=O)c1ccc(Br)cc1)c1cccs1	1	1	-6	0	80*	i
CC(C)CC(=O)Nc1nnc(S(=O)(=O)N(C)Cc2ccco2)s1	1	1	0	0	-3	i
CCn1c2ccc(C)cc2c2nnc(NN)nc21	2	9	7	0	99*	i
Cc1ccc(SCC(=O)OCc2csc(CC(=O)Nc3ccccc3C)n2)cc1C	1	3	1	0	99*	.
Cc1ccc(C)c(S(=O)(=O)N2CCN(C(=O)CCC(=O)c3cc(C)sc3C)CC2)c1	0	1	9	0	-12	i
CCOC(=O)Nc1sc(NS(=O)(=O)c2ccccc2)nc1C	0	3	0	0	98*	i
COc1cccc(C(=O)NN2CCOCC2)c1	0	-1	16	0	-6	i
Cc1sc2nc(SCc3ccc(C(=O)O)cc3)n(Cc3ccco3)c(=O)c2c1C	3	4	19	0	12	i
O=C(O)CC1S/C(=N/N=C/c2ccc(-c3ccc(Cl)cc3[N+](=O)[O-])o2)NC1=O (stereo not drawn)	1	16	10	0	82*	i
C=C(CCC(=O)c1ccccc1)C(=O)c1ccccc1	3	-4	-17	0	97*	i
CCOC(=O)N1CCC(NC(=O)c2cc(S(=O)(=O)N3CCOCC3)ccc2F)CC1	2	0	0	0	2	i
CCc1nc(SCC(=O)Nc2ccccc2Cl)n[nH]1	0	3	5	1	-2	.
O=[N+]([O-])c1ccc(-c2cnc(SCc3ccccc3Cl)[nH]2)cc1	0	-4	9	0	?	i
Cc1ccc(C(=O)N/C(=C\c2cn(C)c3ccccc23)C(=O)NCCN2CCOCC2)cc1	4	3	13	0	19	i
CN(C)NC(=S)NC1CC2CCC1C2 (stereo not drawn)	3	3	-11	0	-16	i
Cn1cccc1C(=O)Nc1ccc(N2CCOCC2)cc1	5	2	-2	1	97*	.
CN(C)c1ccc(C(=O)N2CCN(C(=O)C3CCCO3)CC2)cc1 (stereo not drawn)	0	2	-1	0	.	.
CC1Cc2nc(SCC(=O)Nc3ccc(F)cc3F)n(C)c(=O)c2S1 (stereo not drawn)	5	3	0	0	99*	i
O=C(Nc1nc2c(s1)CCCC2)c1ccc(Br)s1	3	8	4	0	98*	i
COc1cc(/C=C(\C#N)C(=O)NCC2CCCO2)ccc1OCC(N)=O (stereo not drawn)	0	-4	8	0	95*	i
CC12CCC(=O)N1C(C(=O)NNC(=O)c1ccccc1Cl)CS2 (stereo not drawn)	2	-14	5	0	.	.
Cc1ccc(-c2onc3ccc(C4(C)OCCO4)cc23)cc1	1	4	-2	0	-3	i
CCCCC[n+]1cccc2c3ccccc3ccc21	1	-11	-84	0	-12	+
O=C1C[C@@H](c2ccccc2)Oc2cc(O)cc(O)c21	3	1	-2	0	7	i
O=C(Cc1ccccc1)NNC(=S)NC(=O)c1cccs1	0	-2	.	0	97*	i
SMILES	GRK2 aptamer HTS	HDAC3 inh	Rtt109 Vps75	Efflux pump inh	ALR H2O2 inh	Rce1 inh
CC(=O)c1cccc(NC(=O)CNC(=O)Cc2ccccc2)c1	3	2	-1	0	-4	i
CC(C)Oc1ccc(S(=O)(=O)N2CCOCC2)cc1NC(=O)Cc1c(F)cccc1Cl	2	6	-2	0	-6	i
N#CCC(=O)Nc1ccc(C(=O)NCc2ccccn2)cc1	2	5	.	0	99*	i
Cc1ccc(C2(C)NC(=O)N(CC(=O)Nc3cc(S(=O)(=O)N4CCOCC4)ccc3OC(C)C)C2=O)cc1 (stereo not drawn)	.	.	1	.	.	.
COc1ccc(CC(=O)Nc2cccnc2)cc1	1	1	.	0	-36	i
COc1ccc(NC2c3ncccc3C(=O)N2Cc2cccs2)cc1 (stereo not drawn)	1	10	1	0	96*	i
Cc1cccc(-n2c(N)cc(=O)nc2SCC(=O)Nc2ccccc2)c1	1	6	10	0	98*	i
CCOc1ccc(-c2nc(=S)[nH][nH]2)cc1	3	.	-4	0	.	i
CCN(CC)CCNS(=O)(=O)c1ccc(C(=O)NN)cc1	1	1	0	0	98*	i
CC(=O)Nc1ccc(OCC(O)Cn2cnc3ccccc32)cc1 (stereo not drawn)	0	-5	-1	0	-9	i
O=C1Nc2ccc(Br)cc2/C1=C/C(=O)c1ccccc1	.	.	-2	.	.	.
NNC(=O)c1ccc2[nH]c3c(c2c1)CCCC3	0	1	2	0	.	i
COc1cc(N=Cc2c(CO)cnc(C)c2O)cc(OC)c1OC	0	-4	-3	0	99*	i
COc1ccc(NC(=O)C(Cc2ccccc2)n2cccc2)cc1 (stereo not drawn)	2	-10	3	0	1	i
Cc1ccc(C(=O)N2N=C(c3ccccc3O)CC2c2ccccc2)cc1 (stereo not drawn)	2	3	-3	0	2	+
COC(=O)[C@H](CC(C)C)NS(=O)(=O)N(Cc1ccccc1)[C@@H](CC(C)C)C(=O)OC	3	31*	-16	0	1	.
COc1ccccc1NC(=O)c1cc2c(CO)cnc(C)c2oc1=Nc1ccc(OC)c(OC)c1	0	-3	-3	0	4	i
COC(=O)/C=C/C(=O)Nc1cccnc1	1	0	5	0	95*	i
CCCCCOc1ccc(C2C(C(=O)c3ccc(C)o3)=C(O)C(=O)N2c2cc(C)on2)cc1 (stereo not drawn)	11	1	-19	0	98*	i
CCOC(=O)N1CCN(C(=O)Cc2ccc(Cl)cc2)CC1	0	4	-3	0	96*	i
COc1ccc(C(=O)N/N=C/c2ccc(N3CCOCC3)o2)cc1OC	8	5	-13	0	.	i
COc1ccc(S(=O)(=O)N(C(=O)C(C)C)c2ccc3oc(=O)sc3c2)cc1	3	-7	5	0	-2	i
COc1cc(C)c(CNc2ccc(OC)c(OC)c2)cc1C	6	0	.	0	82*	i
O=C(CCN1C(=O)/C(=C/c2cccs2)SC1=S)Nc1ccc(C(=O)O)c(O)c1	2	6	27	0	79*	i
CCn1c(NC(=O)c2ccc(C)cc2)c2ccccc2nc1=O	1	4	0	0	95*	i
COc1ccc(N2C(S)=C(C#N)C(=O)NC2c2ccc(OC)c(OC)c2)cc1 (stereo not drawn)	0	5	110*	0	15	i
C/C(Cl)=C\Cn1c(Nc2ccccc2)nc2c1c(=O)n(C)c(=O)n2C	3	1	-7	0	87*	i
Cc1cc(C)nc(NS(=O)(=O)c2ccc(NC(=O)CSc3nc(-c4ccccc4)c(C#N)c(=O)[nH]3)cc2)n1	2	1	7	0	99*	i

Bioassay records: PubChem BioAssay, several laboratories
